# According to publication PMC13541613, “GHT-SELEX demonstrates unexpectedly high intrinsic sequence specificity and complex DNA binding of many human transcription factors”:
# Target: ZNF721 DBD1 (Homo sapiens, UniProt Q8TF20-2 29-461)
# Experiment: HT-SELEX; 20 mM HEPES pH 7, 140 mM KCl, 5 mM NaCl, 1 mM K2HPO4, 2 mM MgSO4, 100 uM EGTA, ZnSO4, 0.1% Tween20; room temperature, 1 h; high values mean tight binding
# Settings: protein: ivt; tags: eGFP (N-terminal); dsDNA, one strand shown
# Method in brief: (§1)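 Full-length or DNA-binding-domain forms of a tagged transcription factor were produced in HEK293 lysate or cell-free extract and immobilised on beads. Incubation with a randomized 40-base DNA library ran for 1 h at room temperature in HEPES/KCl low-stringency buffer with Tween20, after which bound DNA was washed, heat-eluted, PCR-amplified over successive cycles and Illumina-sequenced. Binding strength is given as the relative k-mer count in selected reads, higher for tighter binding.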
# ZNF721 DBD1, sequence (Q8TF20 17-449): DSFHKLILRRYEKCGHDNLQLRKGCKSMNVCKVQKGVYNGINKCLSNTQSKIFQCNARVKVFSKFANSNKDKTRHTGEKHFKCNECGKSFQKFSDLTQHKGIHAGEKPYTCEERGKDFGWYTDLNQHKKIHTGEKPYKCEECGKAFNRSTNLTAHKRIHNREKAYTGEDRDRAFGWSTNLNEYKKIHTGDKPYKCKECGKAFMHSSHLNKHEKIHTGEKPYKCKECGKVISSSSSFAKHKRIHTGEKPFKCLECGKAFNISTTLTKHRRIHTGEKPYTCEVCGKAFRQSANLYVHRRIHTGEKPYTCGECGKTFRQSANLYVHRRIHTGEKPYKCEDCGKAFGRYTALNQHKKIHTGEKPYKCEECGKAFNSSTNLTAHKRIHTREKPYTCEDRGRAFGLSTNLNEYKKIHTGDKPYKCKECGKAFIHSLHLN
row,Sequence,binding signal [relative 10-mer count]
1,CAAAAAAAAA,0.0215
2,GCCCACCACC,0.00688
3,CCCCCCCCAC,0.0089
4,CGACCCCCCC,0.00427
5,CGTCCCACCC,0.00495
6,ACACCCCACC,0.00413
7,CCCACCACCA,0.00784
8,AAAGCAGCGT,0.00115
9,CAGCCCACCC,0.00431
10,ACCCCCACCG,0.00367
11,CCCCCAACCA,0.00477
12,AGCATCTCCA,0.0129
13,CACCCAACCC,0.005
14,AGGGGGTGGG,0.0107
15,CCCCCGCTCC,0.0033
16,CAACAAAGCA,0.00101
17,GCCCCGCCCC,0.00436
18,AGGGGGGAGG,0.00789
19,CCACCGCCAC,0.00394
20,CCCACCACCG,0.00514

row,Sequence,binding signal [relative 10-mer count]
1,CGCCCCCGCC,0.00523
2,CCCCAACCAC,0.00665
3,CCCCCCCGAC,0.00408
4,CCACCACGCC,0.00316
5,CCCCCCTCCC,0.0139
6,AGGGGAGGGG,0.00665
7,AGGGTGGTGG,0.00642
8,CACCCTCCCC,0.00945
9,CCCCACCACG,0.0039
10,CCTCGCCCCC,0.00592
11,CTCCCACCAC,0.00752
12,CCACCCACAC,0.00734
13,CCACCCCTAC,0.00449
14,CCTCCCCCCG,0.00541
15,GGGGGTGGGA,0.0115
16,GCAAAAAAAA,0.0105
17,CCCCTCCCCC,0.0145
18,CGCCCCACCA,0.00362
19,CCCCGCCCAC,0.00771
20,CCCACCTACC,0.00573

# Target: ZNF721 DBD2 (Homo sapiens, UniProt Q8TF20-2 395-923)
# Experiment: as above
# Settings: protein: ivt; tags: eGFP (N-terminal); dsDNA, one strand shown
# Method in brief: as §1
# ZNF721 DBD2, sequence (Q8TF20 383-911): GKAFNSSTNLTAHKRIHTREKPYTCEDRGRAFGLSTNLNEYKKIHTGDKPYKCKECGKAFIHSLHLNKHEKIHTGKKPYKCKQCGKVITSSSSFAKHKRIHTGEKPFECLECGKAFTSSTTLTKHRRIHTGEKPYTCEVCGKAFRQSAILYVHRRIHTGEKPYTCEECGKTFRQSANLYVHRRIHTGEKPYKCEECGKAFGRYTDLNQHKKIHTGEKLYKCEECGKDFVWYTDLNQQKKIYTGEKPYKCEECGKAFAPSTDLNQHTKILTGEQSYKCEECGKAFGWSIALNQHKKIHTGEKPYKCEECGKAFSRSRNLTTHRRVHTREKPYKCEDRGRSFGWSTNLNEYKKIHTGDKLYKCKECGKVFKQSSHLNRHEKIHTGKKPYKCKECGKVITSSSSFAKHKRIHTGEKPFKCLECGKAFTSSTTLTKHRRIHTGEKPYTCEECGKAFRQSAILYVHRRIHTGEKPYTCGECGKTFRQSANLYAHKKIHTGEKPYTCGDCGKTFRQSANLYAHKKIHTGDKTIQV
row,Sequence,binding signal [relative 10-mer count]
1,CAAAAAAAAA,0.0886
2,GCCCACCACC,0.00336
3,CCCCCCCCAC,0.00539
4,CGACCCCCCC,0.0018
5,CGTCCCACCC,0.00204
6,ACACCCCACC,0.00204
7,CCCACCACCA,0.00599
8,AAAGCAGCGT,0.512
9,CAGCCCACCC,0.0841
10,ACCCCCACCG,0.00336
11,CCCCCAACCA,0.00503
12,AGCATCTCCA,0.121
13,CACCCAACCC,0.00252
14,AGGGGGTGGG,0.00467
15,CCCCCGCTCC,0.00144
16,CAACAAAGCA,0.145
17,GCCCCGCCCC,0.00156
18,AGGGGGGAGG,0.00384
19,CCACCGCCAC,0.00599
20,CCCACCACCG,0.00503

row,Sequence,binding signal [relative 10-mer count]
1,CGCCCCCGCC,0.00216
2,CCCCAACCAC,0.00515
3,CCCCCCCGAC,0.00288
4,CCACCACGCC,0.00587
5,CCCCCCTCCC,0.00372
6,AGGGGAGGGG,0.00479
7,AGGGTGGTGG,0.00455
8,CACCCTCCCC,0.00312
9,CCCCACCACG,0.00623
10,CCTCGCCCCC,0.00144
11,CTCCCACCAC,0.00599
12,CCACCCACAC,0.00635
13,CCACCCCTAC,0.0036
14,CCTCCCCCCG,0.00348
15,GGGGGTGGGA,0.00312
16,GCAAAAAAAA,0.056
17,CCCCTCCCCC,0.00443
18,CGCCCCACCA,0.00312
19,CCCCGCCCAC,0.00407
20,CCCACCTACC,0.00659
